Measured values taken from publication PMC7862700, “An all-to-all approach to the identification of sequence-specific readers for epigenetic DNA modifications on cytosine”.

How the values were obtained:
Test in all cases: DAPPL (digital affinity profiling via proximity ligation, sequencing); 10 mM Tris-HCl pH 7.5, 50 mM NaCl, 1 mM DTT, 4% glycerol, room temperature, 30 min; GST-TFs on glutathione beads, 16-mer random dsDNA library, 0.1% formaldehyde crosslink after washing; high values mean tight binding
Conditions in all cases: protein: recombinant; tags: N-terminal GST; dsDNA, one strand shown
[1] = biological target: T1, FLI1 (Homo sapiens, UniProt Q01543 1-452)
T1 sequence: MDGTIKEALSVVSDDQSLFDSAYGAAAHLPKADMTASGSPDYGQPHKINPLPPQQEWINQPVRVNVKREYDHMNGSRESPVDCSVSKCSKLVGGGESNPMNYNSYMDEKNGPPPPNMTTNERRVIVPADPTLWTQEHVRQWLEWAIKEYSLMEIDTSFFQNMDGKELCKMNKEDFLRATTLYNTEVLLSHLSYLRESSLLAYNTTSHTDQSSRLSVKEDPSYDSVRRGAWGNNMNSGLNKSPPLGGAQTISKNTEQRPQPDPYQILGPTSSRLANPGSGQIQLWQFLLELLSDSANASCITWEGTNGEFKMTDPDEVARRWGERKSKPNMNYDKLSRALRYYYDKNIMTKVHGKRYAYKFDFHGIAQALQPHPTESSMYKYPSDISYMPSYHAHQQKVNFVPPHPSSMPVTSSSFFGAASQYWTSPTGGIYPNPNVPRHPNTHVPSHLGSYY
In short: (§1)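 A tag-only sample was pooled with DNA-barcoded human transcription factors that had been expressed in yeast as GST fusions and captured on glutathione beads. The pools were incubated for 30 min at room temperature with 200 nmole of a random double-stranded 16-mer DNA library in Tris/NaCl/DTT/glycerol buffer, then washed, crosslinked with 0.1% formaldehyde, proximity-ligated (BsaI/T4 ligase, 1 h, 37 °C), PCR-amplified and sequenced on an Illumina NextSeq500. Binding signal is each hexamer's read frequency for a factor divided by its frequency for the tag-only sample.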

[2] = biological target: T2, ELK1 (Homo sapiens, UniProt P19419 1-428)
T2 sequence: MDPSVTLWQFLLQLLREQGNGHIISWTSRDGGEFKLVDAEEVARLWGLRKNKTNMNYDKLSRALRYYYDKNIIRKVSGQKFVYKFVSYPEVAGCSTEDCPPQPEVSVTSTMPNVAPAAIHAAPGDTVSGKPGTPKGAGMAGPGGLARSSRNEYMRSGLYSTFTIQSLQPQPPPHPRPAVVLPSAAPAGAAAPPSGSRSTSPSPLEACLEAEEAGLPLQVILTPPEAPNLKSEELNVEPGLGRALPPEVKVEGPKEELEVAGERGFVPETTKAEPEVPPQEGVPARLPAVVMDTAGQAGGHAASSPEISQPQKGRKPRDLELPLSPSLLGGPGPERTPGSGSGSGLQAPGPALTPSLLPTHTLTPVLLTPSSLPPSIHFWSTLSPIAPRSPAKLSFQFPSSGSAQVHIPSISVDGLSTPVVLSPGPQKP
In short: as §1

[3] = biological target: T3, GABPA (Homo sapiens, UniProt Q06546 1-454)
T3 sequence: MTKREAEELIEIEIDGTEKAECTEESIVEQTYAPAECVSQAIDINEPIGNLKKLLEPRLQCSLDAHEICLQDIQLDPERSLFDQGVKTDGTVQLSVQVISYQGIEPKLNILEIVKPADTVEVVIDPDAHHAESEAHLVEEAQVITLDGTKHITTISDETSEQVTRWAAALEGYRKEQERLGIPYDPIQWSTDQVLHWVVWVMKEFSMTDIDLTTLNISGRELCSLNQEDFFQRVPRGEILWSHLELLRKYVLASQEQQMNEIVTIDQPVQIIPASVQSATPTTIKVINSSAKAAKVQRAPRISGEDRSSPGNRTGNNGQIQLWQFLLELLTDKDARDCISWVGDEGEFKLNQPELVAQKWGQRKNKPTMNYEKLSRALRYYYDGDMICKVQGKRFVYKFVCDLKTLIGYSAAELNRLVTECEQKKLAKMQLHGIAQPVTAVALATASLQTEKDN
In short: as §1

[4] = biological target: T4, ERG (Homo sapiens, UniProt P11308 1-479)
T4 sequence: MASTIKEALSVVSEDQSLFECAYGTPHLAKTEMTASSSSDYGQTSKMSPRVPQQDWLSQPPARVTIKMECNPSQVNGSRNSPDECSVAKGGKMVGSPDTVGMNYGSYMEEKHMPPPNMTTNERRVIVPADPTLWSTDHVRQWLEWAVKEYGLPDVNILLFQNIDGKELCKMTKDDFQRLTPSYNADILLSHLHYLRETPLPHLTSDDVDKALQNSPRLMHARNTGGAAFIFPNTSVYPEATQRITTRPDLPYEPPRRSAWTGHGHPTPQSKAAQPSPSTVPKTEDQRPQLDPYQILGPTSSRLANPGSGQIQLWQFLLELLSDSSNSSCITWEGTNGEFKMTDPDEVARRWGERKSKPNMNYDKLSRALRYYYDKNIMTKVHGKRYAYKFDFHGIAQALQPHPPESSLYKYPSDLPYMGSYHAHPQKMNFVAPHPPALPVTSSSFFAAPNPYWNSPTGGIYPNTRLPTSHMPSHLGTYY
In short: as §1

[5] = biological target: ELF1 (Homo sapiens, UniProt P32519 1-619)
Sequence of ELF1 (P32519 whole entry): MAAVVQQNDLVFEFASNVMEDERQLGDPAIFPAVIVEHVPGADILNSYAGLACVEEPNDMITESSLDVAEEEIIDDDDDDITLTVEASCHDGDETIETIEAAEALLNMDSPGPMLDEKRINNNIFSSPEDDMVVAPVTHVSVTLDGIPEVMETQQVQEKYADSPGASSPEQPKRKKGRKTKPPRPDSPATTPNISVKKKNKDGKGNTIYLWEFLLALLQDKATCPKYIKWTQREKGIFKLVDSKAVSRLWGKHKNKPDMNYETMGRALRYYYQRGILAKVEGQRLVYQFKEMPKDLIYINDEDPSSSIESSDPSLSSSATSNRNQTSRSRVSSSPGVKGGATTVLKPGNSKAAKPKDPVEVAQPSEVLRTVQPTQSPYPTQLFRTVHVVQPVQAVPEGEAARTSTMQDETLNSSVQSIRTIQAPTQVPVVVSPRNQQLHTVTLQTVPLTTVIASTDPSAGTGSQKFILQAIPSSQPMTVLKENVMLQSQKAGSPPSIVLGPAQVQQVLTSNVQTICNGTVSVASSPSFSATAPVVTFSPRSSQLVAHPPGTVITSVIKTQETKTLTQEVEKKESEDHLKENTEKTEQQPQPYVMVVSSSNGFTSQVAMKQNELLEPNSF
In short: as §1

[6] = biological target: T5, EHF (Homo sapiens, UniProt Q9NZC4 1-300)
T5 sequence: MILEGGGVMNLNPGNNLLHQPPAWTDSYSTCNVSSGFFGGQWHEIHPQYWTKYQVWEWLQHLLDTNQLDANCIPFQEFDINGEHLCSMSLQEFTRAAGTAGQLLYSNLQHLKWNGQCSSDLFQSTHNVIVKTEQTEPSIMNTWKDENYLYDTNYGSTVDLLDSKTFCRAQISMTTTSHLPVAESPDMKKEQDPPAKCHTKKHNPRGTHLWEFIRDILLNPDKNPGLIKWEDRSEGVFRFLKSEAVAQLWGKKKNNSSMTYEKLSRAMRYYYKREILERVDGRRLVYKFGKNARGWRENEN
In short: as §1

[7] = biological target: SPI1 (Homo sapiens, UniProt P17947 1-270)
In short: as §1

[8] = biological target: SPIB (Homo sapiens, UniProt Q01892 1-262)
Sequence of SPIB (Q01892 whole entry): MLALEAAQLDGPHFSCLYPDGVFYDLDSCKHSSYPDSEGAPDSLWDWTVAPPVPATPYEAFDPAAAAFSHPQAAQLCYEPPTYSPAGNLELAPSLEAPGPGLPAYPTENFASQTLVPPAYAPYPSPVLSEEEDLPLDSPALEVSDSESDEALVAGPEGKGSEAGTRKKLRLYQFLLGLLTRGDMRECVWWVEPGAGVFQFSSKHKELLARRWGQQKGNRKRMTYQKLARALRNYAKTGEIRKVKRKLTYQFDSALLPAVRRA
In short: as §1

[9] = biological target: T6, ELK3 (Homo sapiens, UniProt P41970 1-407)
T6 sequence: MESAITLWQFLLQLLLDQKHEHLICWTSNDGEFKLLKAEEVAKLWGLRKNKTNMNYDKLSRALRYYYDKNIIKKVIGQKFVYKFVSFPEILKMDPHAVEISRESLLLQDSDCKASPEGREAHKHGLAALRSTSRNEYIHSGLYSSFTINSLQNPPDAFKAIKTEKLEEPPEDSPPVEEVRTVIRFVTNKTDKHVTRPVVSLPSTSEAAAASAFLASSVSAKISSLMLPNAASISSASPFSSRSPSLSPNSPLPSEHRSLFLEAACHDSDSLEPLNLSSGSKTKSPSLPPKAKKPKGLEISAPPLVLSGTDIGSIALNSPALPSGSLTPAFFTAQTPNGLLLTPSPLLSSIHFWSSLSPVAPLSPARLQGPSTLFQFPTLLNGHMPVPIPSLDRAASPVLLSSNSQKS
In short: as §1

CATTCG
binding signal [1]: 1.25 fold enrichment (6-mer frequency, TF over GST control)
binding signal [2]: 1.11 fold enrichment (6-mer frequency, TF over GST control)
binding signal [3]: 1.17 fold enrichment (6-mer frequency, TF over GST control)
binding signal [4]: 1.21 fold enrichment (6-mer frequency, TF over GST control)
binding signal [5]: 1.28 fold enrichment (6-mer frequency, TF over GST control)
binding signal [6]: 1.08 fold enrichment (6-mer frequency, TF over GST control)
binding signal [7]: 1.26 fold enrichment (6-mer frequency, TF over GST control)
binding signal [8]: 1.15 fold enrichment (6-mer frequency, TF over GST control)
binding signal [9]: 1.24 fold enrichment (6-mer frequency, TF over GST control)

TACAAT
binding signal [1]: 1.29 fold enrichment (6-mer frequency, TF over GST control)
binding signal [2]: 1.28 fold enrichment (6-mer frequency, TF over GST control)
binding signal [3]: 1.32 fold enrichment (6-mer frequency, TF over GST control)
binding signal [4]: 1.29 fold enrichment (6-mer frequency, TF over GST control)
binding signal [5]: 1.3 fold enrichment (6-mer frequency, TF over GST control)
binding signal [6]: 1.38 fold enrichment (6-mer frequency, TF over GST control)
binding signal [7]: 1.25 fold enrichment (6-mer frequency, TF over GST control)
binding signal [8]: 1.26 fold enrichment (6-mer frequency, TF over GST control)
binding signal [9]: 1.21 fold enrichment (6-mer frequency, TF over GST control)

TGACCA
binding signal [1]: 1.25 fold enrichment (6-mer frequency, TF over GST control)
binding signal [2]: 1.32 fold enrichment (6-mer frequency, TF over GST control)
binding signal [3]: 1.33 fold enrichment (6-mer frequency, TF over GST control)
binding signal [4]: 1.15 fold enrichment (6-mer frequency, TF over GST control)
binding signal [5]: 1.29 fold enrichment (6-mer frequency, TF over GST control)
binding signal [6]: 1.33 fold enrichment (6-mer frequency, TF over GST control)
binding signal [7]: 1.25 fold enrichment (6-mer frequency, TF over GST control)
binding signal [8]: 1.21 fold enrichment (6-mer frequency, TF over GST control)
binding signal [9]: 1.45 fold enrichment (6-mer frequency, TF over GST control)

TCTCAA
binding signal [1]: 1.38 fold enrichment (6-mer frequency, TF over GST control)
binding signal [2]: 1.27 fold enrichment (6-mer frequency, TF over GST control)
binding signal [3]: 1.27 fold enrichment (6-mer frequency, TF over GST control)
binding signal [4]: 1.28 fold enrichment (6-mer frequency, TF over GST control)
binding signal [5]: 1.26 fold enrichment (6-mer frequency, TF over GST control)
binding signal [6]: 1.19 fold enrichment (6-mer frequency, TF over GST control)
binding signal [7]: 1.22 fold enrichment (6-mer frequency, TF over GST control)
binding signal [8]: 1.33 fold enrichment (6-mer frequency, TF over GST control)
binding signal [9]: 1.43 fold enrichment (6-mer frequency, TF over GST control)

ATATTG
binding signal [1]: 1.25 fold enrichment (6-mer frequency, TF over GST control)
binding signal [2]: 1.31 fold enrichment (6-mer frequency, TF over GST control)
binding signal [3]: 1.32 fold enrichment (6-mer frequency, TF over GST control)
binding signal [4]: 1.25 fold enrichment (6-mer frequency, TF over GST control)
binding signal [5]: 1.31 fold enrichment (6-mer frequency, TF over GST control)
binding signal [6]: 1.3 fold enrichment (6-mer frequency, TF over GST control)
binding signal [7]: 1.28 fold enrichment (6-mer frequency, TF over GST control)
binding signal [8]: 1.28 fold enrichment (6-mer frequency, TF over GST control)
binding signal [9]: 1.29 fold enrichment (6-mer frequency, TF over GST control)

GCACTC
binding signal [1]: 1.29 fold enrichment (6-mer frequency, TF over GST control)
binding signal [2]: 1.5 fold enrichment (6-mer frequency, TF over GST control)
binding signal [3]: 1.32 fold enrichment (6-mer frequency, TF over GST control)
binding signal [4]: 1.31 fold enrichment (6-mer frequency, TF over GST control)
binding signal [5]: 1.33 fold enrichment (6-mer frequency, TF over GST control)
binding signal [6]: 1.37 fold enrichment (6-mer frequency, TF over GST control)
binding signal [7]: 1.35 fold enrichment (6-mer frequency, TF over GST control)
binding signal [8]: 1.35 fold enrichment (6-mer frequency, TF over GST control)
binding signal [9]: 1.28 fold enrichment (6-mer frequency, TF over GST control)

AATTCT
binding signal [1]: 1.4 fold enrichment (6-mer frequency, TF over GST control)
binding signal [2]: 1.22 fold enrichment (6-mer frequency, TF over GST control)
binding signal [3]: 1.38 fold enrichment (6-mer frequency, TF over GST control)
binding signal [4]: 1.31 fold enrichment (6-mer frequency, TF over GST control)
binding signal [5]: 1.32 fold enrichment (6-mer frequency, TF over GST control)
binding signal [6]: 1.28 fold enrichment (6-mer frequency, TF over GST control)
binding signal [7]: 1.27 fold enrichment (6-mer frequency, TF over GST control)
binding signal [8]: 1.39 fold enrichment (6-mer frequency, TF over GST control)
binding signal [9]: 1.38 fold enrichment (6-mer frequency, TF over GST control)
